Measurements as given in the supplement of paper PMC10338343.
± gives the standard deviation.

These sequences were tested on EfPiwi piRISC loaded with L1MC piRNA (26 nt) (assay: pre-steady-state target cleavage rate (min^-1); auxiliary factor: 500 nM Ephydatia muelleri Gtsf1; guide: L1MC piRNA 5'p-UAACUAAAUACUAUGCAAGCUGUAGG; MIWI and MILI are mouse PIWI proteins and EfPiwi is from a freshwater sponge; tags in brackets are library labels; higher = faster piRNA-guided slicing of the target).
Procedure, shortened: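 The pre-steady-state cleavage rate was derived from a burst-and-steady-state fit of Cleave-'n-Seq data. For these assays, 1 nM active affinity-purified piRISC loaded with a single synthetic guide was mixed with […] a transcribed, DNA-blocked target RNA library in HEPES–potassium acetate buffer at 33 °C, with or without 500 nM GTSF1 partner protein, for 0–8 or 0–960 min. Sequencing counts of uncleaved targets were normalised to depth and to weakly complementary targets, and k3 was capped at 0.0001 min^-1 after three trials were pooled.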

First: UCCUGGAUGAGCUUGCUUAGUAAUUAGUUA
Second: UCCUGGAACAGGUUGCAUAGUAUUUAGUUA
The “pre-steady-state target cleavage rate” value of the first is lower: 0.00425 ± 0.0027 for the first, 0.0388 ± 0.0088 for the second.

Compared with UCCUCCUAGAGGUUGCAUAGUAUUUAGUUA, UCCUGGUACAGCAUGCAUAGUAAUUAGUUA is lower in “pre-steady-state target cleavage rate” value: 0.0153 ± 0.0029 for the first, 0.00882 ± 0.0034 for the second.

UCCUCCUACAGCUUGCAUAGUAUUUACUUA and UCCUGGAUGUGCUUGCAUAGUAGUUUAGUUA are within error of each other in “pre-steady-state target cleavage rate” value: 0.0042 ± 0.0034 for the first, 0.0051 ± 0.0034 for the second.

Going from UCCUCGUACAGCUAGCAUAGUAUUUAGUUA to UCCUCCUACAGCAUGCUUAGUAUUUAGUUA, the “pre-steady-state target cleavage rate” value falls from 0.0402 ± 0.01 to 0.0116 ± 0.0032.

UCCUCCUACAGCUUGCAUAGUAUUAAGUUA and UCCUGGAACAGGAAGCAUAGUAUUUAGUUA are within error of each other in “pre-steady-state target cleavage rate” value: 0.00589 ± 0.0029 for the first, 0.00471 ± 0.002 for the second.

UCCUCCUACAGCUUGCAAAGUAAUUAGUUA and UCCUGCUACAGCUUUCAUAGUAUUUAGUUA are within error of each other in “pre-steady-state target cleavage rate” value: 0.00531 ± 0.0022 for the first, 0.00701 ± 0.0022 for the second.

UCCUCCUACAGCUUGCAUAGUGUUUAGUUA and UCCUGGAACAGCAUGCAUAGUAUAUAGUUA are within error of each other in “pre-steady-state target cleavage rate” value: 0.0149 ± 0.0041 for the first, 0.0106 ± 0.005 for the second.

UCCUGCUACAGCUUGCUAAGUAUUUAGUUA and UCCUGGAUGUCCUUGCAUAGUUUUUAGUUA are within error of each other in “pre-steady-state target cleavage rate” value: 0.00353 ± 0.0029 for the first, 0.00455 ± 0.003 for the second.
